The list is not random: actives were taken first. Their share in the collection is about 1.2%.
FadD28 FP inh: inhibitors of Mycobacterium tuberculosis FadD28 bisubstrate binding; FadD28 bisubstrate probe binding, fluorescence polarization; AID 588549; inhibition, % at 12.5 µM; hit rate 0.22% among 360,000; in the data active means inhibition above about 8.5%, passing the limit was not always enough
PfHsp40 rescue: rescue of PfHsp40-mediated yeast toxicity. S. cerevisiae expressing PfHsp40, growth rescue, ATP luminescence. growth rescue, % at 12.5 µM. hit rate 0.68% among 340,000; in the data active means growth rescue above about 28%, passing the limit was not always enough;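 further: yeast W303a lacking pdr1 and pdr3 grown in galactose medium; growth measured after three days at 30 °C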
Y pestis TopoI: blocks Yersinia pestis topoisomerase I activity; Y. pestis Topo-I cleavage product accumulation, plate reader; activity, % at 10 µM; hit rate 0.064% among 360,000; in the data active means activity above about 50%, passing the limit was not always enough
TcdB GH inh: inhibitors of Clostridioides difficile toxin B glycohydrolase; P18177; TcdB glycohydrolase enzymatic assay, plate reader; inhibition, % at 9.99 µM; hit rate 0.24% among 350,000; AID 652162; in the data active means inhibition above about 10%
Mtb BioA inh: BioA (M. tuberculosis) enzyme inhibition. purified M. tuberculosis BioA enzyme, plate reader. inhibition, % at 9.99 µM. hit rate 0.096% among 360,000. AID 602481; in the data active means inhibition above about 40%
PrP UTR inh: inhibition of PrP 5' UTR reporter expression. inhibition, % (test concentration not listed). AID 488862. hit rate 0.35% among 340,000. cell-based PrP 5' UTR mRNA reporter, plate reader; in the data active means inhibition above about 52%; further: 0 = median of the neutral control wells
* marks the source's active call; other numbers are inactive results; ? = inconclusive; . = not tested or not shown.

SMILES | FadD28 FP inh | PfHsp40 rescue | Y pestis TopoI | TcdB GH inh | Mtb BioA inh | PrP UTR inh
Cc1cnc(C(=O)OCC(=O)NCc2ccccc2)cn1 | -2 | -1 | -4 | . | 1 | -22
CC(=O)N1[C@H](CO)[C@H](c2ccc(C3=CCCC3)cc2)[C@@H]1CNC(=O)CN(C)C | . | . | . | . | 2 | .
Cc1ccc(F)cc1S(=O)(=O)N[C@H]1CCN(Cc2ccc(OC(C)C)cc2)C1 | . | . | . | -1 | . | .
CC(=O)Nc1ccc(NC(=O)c2ccc3c(c2)CCN3S(C)(=O)=O)cc1 | . | -1 | 6 | 0 | -1 | -22
O=C(C[C@@H]1C[C@H]2c3cc(NC(=O)CC4CC4)ccc3O[C@H]2[C@H](CO)O1)NCc1ccccn1 | . | . | . | 1 | 0 | .
CCN1CCN(c2ccc([N+](=O)[O-])cc2C=C2C(=O)NC(=O)NC2=O)CC1 | -3 | 1 | 0 | 0 | 0 | -6
CNC[C@H]1Oc2ccc(NC(=O)Nc3cccc4ccccc34)cc2C(=O)N([C@@H](C)CO)C[C@H]1C | . | . | . | -2 | 1 | .
COCC#Cc1ccc2c(c1)O[C@H](CN(C)C(=O)CC1CC1)[C@H](C)CN([C@@H](C)CO)S2(=O)=O | . | . | . | 3 | 0 | .
O=C1c2ccccc2C(=O)c2c(O)c(O)cc(O)c21 | 47* | 179* | -5 | 1 | -4 | 1
CC1(C(=O)NCc2ccccc2)Cc2c(-c3cccc(C(N)=O)c3)ccnc2O1 (stereo not given) | -3 | . | 4 | 2 | 12 | .
Cc1[nH]c(-c2ccc(F)cc2)cc1C(=O)N1CCN(c2ccccc2)CC1 | 0 | 4 | 25 | 21* | 8 | -14
C[C@H](NC(=O)[C@@H]1[C@@H](CO)[C@@H]2Cn3c(cccc3=O)[C@@H]2N1CC1CC1)c1ccccc1 | . | . | . | 0 | 0 | .
COc1ccccc1CNC(=O)C[C@H]1C=C[C@@H](NC(=O)CN(C)C)[C@H](CO)O1 | . | . | . | -1 | 0 | .
C[C@@H]1CN([C@H](C)CO)S(=O)(=O)c2ccc(-c3cccc(F)c3)cc2O[C@@H]1CN(C)C | . | . | . | 1 | 0 | .
CCCCNc1c(-c2ccc(SC3CCCCC3)c(OC)c2)nc2ccc(C)cn12 | -4 | 174* | 19 | 1 | -1 | -11
Cc1ccccc1NC(=O)CN1C(=O)NC(C)(c2ccc3c(c2)OCO3)C1=O (stereo not given) | 0 | 35* | 2 | . | 0 | -14
O=C(N[C@@H]1CC[C@H](CC(=O)N2CCC(Cc3ccccc3)CC2)O[C@H]1CO)c1cnccn1 | . | . | . | 0 | -1 | .
Cc1cc(C(=O)Nc2cccc3c2O[C@H](CN(C)S(=O)(=O)c2ccccc2)[C@H](C)CN([C@H](C)CO)C3=O)n(C)n1 | . | . | . | -6 | 0 | .
Cc1ccc(C(=O)N2CCN(c3ccccc3Cl)CC2)cc1[N+](=O)[O-] | -4 | 111* | 27 | 1 | . | -28
Fc1ccc(-c2nc(-c3cccs3)[nH]c2-c2ccc(F)cc2)cc1 | -6 | 129* | -24 | -6 | -1 | -77
CCCn1c(C)cc(C(=O)CN2C(=O)c3ccccc3S2(=O)=O)c1C | -4 | . | 13 | -1 | 0 | .
Oc1c(Br)cc(Br)cc1Br | -3 | -2 | 3 | 0 | 1 | -8
O=C(CSc1ccc(Cl)cc1)N1CCN(c2c(Cl)cccc2[N+](=O)[O-])CC1 | 1 | 66* | ? | . | -2 | -15
Cc1cc(C)nc(/N=C(\N)Nc2ccccc2-c2ccccc2)n1 | -4 | 1 | 3 | 10* | . | -12
CCCNC(=O)Nc1ccc2c(c1)C(=O)N(C)[C@H]1CC[C@@H](CC(=O)NC3CCC3)O[C@H]1CO2 | . | . | . | . | -6 | .
SMILES | FadD28 FP inh | PfHsp40 rescue | Y pestis TopoI | TcdB GH inh | Mtb BioA inh | PrP UTR inh
N#C[C@H]1[C@H](c2ccccc2-c2ccccc2F)[C@@H](CO)N1C(=O)C1CC1 | . | . | . | 0 | . | .
Cc1cccc(C(=O)NC(=S)Nc2ccccc2C(=O)O)c1 | -7 | 1 | 11 | -1 | 0 | -24
CCOc1ccc2nc3cc(N=Nc4ccc(N)nc4N)ccc3c(N)c2c1 | 25* | -2 | -58 | . | . | -13
Oc1ccc(Cl)cc1/C=C/c1ccc2cccc(O)c2n1 | -5 | 160* | -22 | 2 | . | -19
CC(=O)Nc1ccc(N(C(=O)c2ccco2)C(C(=O)NC2CCCC2)c2cccs2)cc1 (stereo not given) | -1 | 1 | 8 | 13* | . | -11
COc1ccccc1NS(=O)(=O)c1cccc(-n2c(O)c(C=Nc3ccccc3C(=O)O)c3ccccc3c2=O)c1 | 20* | 2 | -1 | 2 | -2 | -13
CCOC(=O)c1c(/N=C/c2c(O)n(-c3ccc(F)cc3)c(=S)[nH]c2=O)sc2c1CCCC2 | 0 | 41* | 5 | . | . | -12
COc1cccc(/C=N/Nc2nccnc2Cl)c1O | -3 | 88* | 2 | -4 | . | 48
CC(C)(Oc1ccc(Cl)cc1)C(=O)NC1CC1 | 2 | -1 | 5 | 11* | 0 | -27
CCc1ccc(NC(=O)CSc2ccccn2)cc1 | 2 | 62* | 15 | -1 | . | -71
C(=N\N1CCOCC1)/c1cccs1 | -4 | 0 | -1 | . | . | -19
COc1ccc(-c2cc3nc4n(c(=O)c3s2)CCC4)cc1 | -1 | 3 | 1 | -2 | -1 | 35
Cc1cc(NS(=O)(=O)c2ccc(Nc3nc(-c4sc(N)nc4C)cs3)cc2)no1 | 55* | 2 | -21 | . | 6 | 5
O=S(=O)(c1ccc(NC(=S)N/N=C/c2ccc(O)c(O)c2)cc1)N1CCOCC1 | 0 | 1 | -10 | 5 | -1 | -7
COc1ccc(C2=CC3=C(Br)C(=O)C(C)(OC(=O)c4ccco4)C(=O)C3=CO2)cc1 (stereo not given) | 10* | 1 | -3 | . | -1 | -14
COc1ccc(NC(=O)N(C)C[C@H]2OCCCC[C@@H](C)Oc3ccc(NS(=O)(=O)c4ccc(OC)cc4)cc3C(=O)N([C@H](C)CO)C[C@@H]2C)cc1 | . | . | . | . | 2 | .
Cn1ncc2c(O/N=C(\N)c3ccc(C(C)(C)C)cc3)ncnc21 | 0 | 73* | 2 | . | -2 | -2
CCOc1ccccc1CN1CCC(n2nccc2NC(=O)C2CCCC2)CC1 | -2 | -1 | 2 | 3 | -1 | -14
CCOC(=O)c1cccc2c1-c1ccccc1/C2=N/O | -11 | 233* | 1 | . | 1 | -15
O=C(CSc1ccc(-c2ccccn2)nn1)c1ccccc1 | -4 | 401* | 13 | 1 | . | -42
O=C(Nc1nncs1)c1cc2c(s1)CCC2 | -4 | 0 | 1 | 2 | . | -3
Cc1nc(N)sc1-c1csc(Nc2cccc(C(=O)O)c2)n1 | 23* | -1 | -15 | 7 | 8 | 0
CC1CCc2c(C(=O)Nc3ccccn3)csc2C1 (stereo not given) | 0 | 265* | 2 | 1 | . | -103
O=P(Oc1ccccc1)(Oc1ccccc1)C(O)c1ccc(Cl)cc1 (stereo not given) | -1 | 140* | 9 | 1 | 0 | 3

Screening results: PubChem, Broad Institute
